{
  "source": "the supplement of paper PMC11624193",
  "about": "“Coupling cellular drug-target engagement to downstream pharmacology with CeTEAM” (Nature Communications, 2024)",
  "note": "“And” between values parts separate entries of the source, which are not always exact repeats. Equal values may be shown once. Where a name gives a salt, the structure may show the parent alone. A number with no mark means an inactive call.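 How the source made its calls: active = log2 fold change beyond 2 SD from the library mean after excluding viability outliers; inactive = within 2 SD.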",
  "data": [
    {"target": "PARP1 L713F-nLuc biosensor (HCT116) (UniProt P09874)", "sequence (P09874 whole entry L713F, looked up)": "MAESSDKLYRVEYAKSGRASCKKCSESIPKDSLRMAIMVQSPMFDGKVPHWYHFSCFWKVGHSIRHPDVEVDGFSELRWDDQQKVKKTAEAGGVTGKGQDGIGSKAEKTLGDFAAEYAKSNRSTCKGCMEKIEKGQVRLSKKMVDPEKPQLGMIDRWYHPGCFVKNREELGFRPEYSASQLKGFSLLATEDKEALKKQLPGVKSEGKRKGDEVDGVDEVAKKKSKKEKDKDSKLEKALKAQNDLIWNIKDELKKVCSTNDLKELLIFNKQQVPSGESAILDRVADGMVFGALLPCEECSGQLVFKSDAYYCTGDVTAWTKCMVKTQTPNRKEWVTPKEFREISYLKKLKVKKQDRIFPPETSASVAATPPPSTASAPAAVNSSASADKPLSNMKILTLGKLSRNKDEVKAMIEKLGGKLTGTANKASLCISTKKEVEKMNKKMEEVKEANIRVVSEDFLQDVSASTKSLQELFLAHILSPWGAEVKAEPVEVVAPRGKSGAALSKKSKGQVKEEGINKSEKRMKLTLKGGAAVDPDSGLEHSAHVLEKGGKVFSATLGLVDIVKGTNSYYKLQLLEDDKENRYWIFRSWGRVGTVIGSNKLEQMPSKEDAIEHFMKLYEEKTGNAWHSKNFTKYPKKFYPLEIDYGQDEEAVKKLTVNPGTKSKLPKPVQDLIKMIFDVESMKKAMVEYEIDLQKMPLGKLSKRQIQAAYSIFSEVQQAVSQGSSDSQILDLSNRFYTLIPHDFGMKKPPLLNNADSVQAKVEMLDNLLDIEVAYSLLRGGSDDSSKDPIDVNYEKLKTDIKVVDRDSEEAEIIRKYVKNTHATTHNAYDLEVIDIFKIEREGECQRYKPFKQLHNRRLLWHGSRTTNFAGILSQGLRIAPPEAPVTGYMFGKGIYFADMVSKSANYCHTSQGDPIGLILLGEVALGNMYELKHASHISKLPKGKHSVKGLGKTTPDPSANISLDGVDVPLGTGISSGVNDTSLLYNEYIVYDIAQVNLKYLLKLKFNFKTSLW", "assay": "PARP1 L713F-nLuc/akaLuc ratio relative to DMSO control (biosensor stabilization) (fold change); higher = more PARP1 biosensor stabilization (target engagement / stabilizer), active = hit call of the paper", "details": "stock concentration (mM; final µM = stock mM x 1): 10; 24 h", "values": [
      {"smiles": "CCS(=O)(=O)N1CC(CC#N)(n2cc(-c3ncnc4[nH]ccc34)cn2)C1", "note": "[Baricitinib]", "PARP1 L713F-nLuc/akaLuc ratio": 0.881},
      {"smiles": "Cc1ccc(Oc2nc3cc(-c4ccc(-c5ccccc5)cc4)c(Cl)cc3[nH]2)cc1C(=O)O", "PARP1 L713F-nLuc/akaLuc ratio": 0.635},
      {"smiles": "Cc1ccc2[nH]c3c(c2c1)CCCC3C(N)=O", "note": "(stereo not drawn)", "PARP1 L713F-nLuc/akaLuc ratio": 1.25},
      {"smiles": "O=C(Nc1cc(Cl)cc2c1[nH]c1cnccc12)c1cccnc1", "PARP1 L713F-nLuc/akaLuc ratio": 0.723},
      {"smiles": "COc1cc2ncnc(Nc3ccc(NC(=O)c4ccccc4)cc3)c2cc1OC", "note": "[Aurora kinase inhibitor-2]", "PARP1 L713F-nLuc/akaLuc ratio": 1.35},
      {"smiles": "C[C@@H]1CC[C@@]2(OC1)O[C@H]1C[C@H]3[C@@H]4CC=C5C[C@@H](O[C@@H]6O[C@H](CO)[C@@H](O[C@@H]7O[C@@H](C)[C@H](O[C@@H]8O[C@@H](C)[C@H](O)[C@@H](O)[C@H]8O)[C@@H](O)[C@H]7O)[C@H](O)[C@H]6O[C@@H]6O[C@@H](C)[C@H](O)[C@@H](O)[C@H]6O)CC[C@]5(C)[C@H]4CC[C@]3(C)[C@@]1(O)[C@@H]2C", "note": "[Paris saponin VII]", "PARP1 L713F-nLuc/akaLuc ratio": 1.01},
      {"smiles": "N[C@@H]1CCCN(c2c(/C=C3\\SC(=O)NC3=O)cccc2-c2ccccc2)C1", "PARP1 L713F-nLuc/akaLuc ratio": 0.726},
      {"smiles": "CS(=O)(=O)NCCC1CCN(c2ncnc3cc(C(N)=O)sc23)CC1", "PARP1 L713F-nLuc/akaLuc ratio": 0.762},
      {"smiles": "CNCCN(C)Cc1c[nH]nc1-c1ccc(O[C@H]2C[C@H](OCCC3CCOCC3)C2)cc1", "PARP1 L713F-nLuc/akaLuc ratio": 0.64},
      {"smiles": "CCCCC(=O)OCC(=O)[C@]1(O)Cc2c(O)c3c(c(O)c2[C@@H](O[C@H]2C[C@H](NC(=O)C(F)(F)F)[C@H](O)[C@H](C)O2)C1)C(=O)c1c(OC)cccc1C3=O", "note": "[Valrubicin]", "PARP1 L713F-nLuc/akaLuc ratio": 1.13},
      {"smiles": "CC(C)NC(=O)COc1cccc(-c2nc(Nc3ccc4[nH]ncc4c3)c3ccccc3n2)c1", "PARP1 L713F-nLuc/akaLuc ratio": 0.38},
      {"smiles": "COc1cc(OC2CCN(C)CC2)ccc1Nc1ncc2c(n1)n(C1CCCC1)c(=O)n2C", "PARP1 L713F-nLuc/akaLuc ratio": 1.18},
      {"smiles": "Cc1cnc(Nc2ccc(OCCN3CCCC3)cc2)nc1Nc1cccc(S(=O)(=O)NC(C)(C)C)c1", "note": "[Fedratinib (hydrochloride hydrate)]", "PARP1 L713F-nLuc/akaLuc ratio": 0.551},
      {"smiles": "O=C1NC(=O)/C(=C\\c2cccc(C(F)(F)F)c2)S1", "PARP1 L713F-nLuc/akaLuc ratio": 0.962},
      {"smiles": "Cc1nc2sccn2c(=O)c1CCN1CCC(=C(c2ccccc2)c2ccc(F)cc2)CC1", "PARP1 L713F-nLuc/akaLuc ratio": 1.01},
      {"smiles": "NC(=O)c1cccnc1", "note": "[Nicotinamide]", "PARP1 L713F-nLuc/akaLuc ratio": 0.942},
      {"smiles": "Cc1cccc(-c2[nH]c(CNc3ccccc3F)nc2-c2ccc3ncnn3c2)n1", "note": "[Vactosertib ?(TEW-7197)]", "PARP1 L713F-nLuc/akaLuc ratio": 1.18},
      {"smiles": "O=C(CNC(=O)[C@H](COP(=O)(O)O)NC(=O)CCc1c[nH]c2ccccc12)NCCCCc1ccccc1", "PARP1 L713F-nLuc/akaLuc ratio": 1.08},
      {"smiles": "CC(=O)O[C@@H]1CC[C@@]2(C)[C@@H](CC[C@]3(C)[C@@H]2C(=O)C=C2[C@@H]4[C@@H](C)[C@H](C)CC[C@]4(C)CC[C@]23C)[C@@]1(C)C(=O)O", "PARP1 L713F-nLuc/akaLuc ratio": 1.18},
      {"smiles": "O=C(NC[C@H](O)CN1CCc2ccccc2C1)c1cc(NC2COC2)ncn1", "PARP1 L713F-nLuc/akaLuc ratio": "0.532 and 0.854"},
      {"smiles": "Cn1ncc(NC(=O)c2nc(-c3c(F)cccc3F)sc2N)c1N1CC[C@@H](N)[C@H](F)CC1", "PARP1 L713F-nLuc/akaLuc ratio": 0.793},
      {"smiles": "N[C@H]1C[C@@H]1c1ccc(-c2cccc(O)c2)cc1", "PARP1 L713F-nLuc/akaLuc ratio": 0.692},
      {"smiles": "CCOc1ccn(-c2ccc(F)cc2)c(=O)c1C(=O)Nc1ccc(Oc2ccnc(N)c2Cl)c(F)c1", "PARP1 L713F-nLuc/akaLuc ratio": 1},
      {"smiles": "O=C(c1cccc(Cl)c1F)N1CCN(Cc2cccc(Nc3nccs3)n2)CC1", "PARP1 L713F-nLuc/akaLuc ratio": 1.61},
      {"smiles": "COc1cc(Nc2ncc3c(n2)-c2ccc(Cl)cc2C(c2c(F)cccc2OC)=NC3)ccc1C(=O)O", "note": "[Alisertib]", "PARP1 L713F-nLuc/akaLuc ratio": 0.939},
      {"smiles": "NC(=O)c1ccc(Oc2ccc(C(N)=O)cc2)cc1", "PARP1 L713F-nLuc/akaLuc ratio": 1.27},
      {"smiles": "Cc1cc(-c2ccccc2)cc(C(=O)NNS(=O)(=O)c2ccccc2)c1F", "PARP1 L713F-nLuc/akaLuc ratio": 0.665},
      {"smiles": "CN1CCc2c(c3ccccc3n2Cc2ccc(C(=O)NO)cc2)C1", "note": "[Tubastatin A (Hydrochloride)]", "PARP1 L713F-nLuc/akaLuc ratio": 2.07},
      {"smiles": "Cc1cc(C)c(CNC(=O)c2cc(-c3ccc(N4CCN(C)CC4)nc3)cc3c2c(C)cn3C(C)C)c(=O)[nH]1", "PARP1 L713F-nLuc/akaLuc ratio": 1.47},
      {"smiles": "O=c1c(-n2ccnn2)c[nH]n1-c1cc(N2CCOCC2)ncn1", "note": "[Molidustat]", "PARP1 L713F-nLuc/akaLuc ratio": 0.788},
      {"smiles": "Cc1ncc(Cl)cc1NCc1ccc(C(=O)N[C@@H](CC2CCCC2)C(=O)NC2CC2)s1", "PARP1 L713F-nLuc/akaLuc ratio": 0.585},
      {"smiles": "COc1cc2onc(C)c2cc1NS(=O)(=O)c1cc(Br)ccc1OC", "PARP1 L713F-nLuc/akaLuc ratio": 0.95},
      {"smiles": "CC(C)(O)c1ccc(-c2nc3c(F)cc(F)cc3c(=O)[nH]2)cc1", "note": "[Tankyrase-IN-2]", "PARP1 L713F-nLuc/akaLuc ratio": "2.95 (active)"},
      {"smiles": "CC(C)=CC(=O)O[C@H]1Cc2cc3ccc(=O)oc3cc2OC1(C)C", "note": "[Decursin]", "PARP1 L713F-nLuc/akaLuc ratio": 0.768},
      {"smiles": "Cc1ccc(-c2cc(C(F)(F)F)nn2-c2ccc(S(N)(=O)=O)cc2)cc1", "note": "[Celecoxib]", "PARP1 L713F-nLuc/akaLuc ratio": 1.02},
      {"smiles": "Cc1ccc(-n2nc(C(C)(C)C)cc2NC(=O)Nc2ccc(OCCN3CCOCC3)c3ccccc23)cc1", "note": "[Doramapimod (BIRB 796)]", "PARP1 L713F-nLuc/akaLuc ratio": 0.671},
      {"smiles": "C=CC(=O)Nc1cccc(CNc2nc(Nc3ccc(N4CCN(C)CC4)cc3OC)ncc2Cl)c1", "PARP1 L713F-nLuc/akaLuc ratio": 1.54},
      {"smiles": "COc1ccc2cc3[n+](cc2c1OC)CCc1cc(O)c(O)cc1-3", "note": "[Demethyleneberberine]", "PARP1 L713F-nLuc/akaLuc ratio": 1.47}
    ]}
  ]
}
